PubChem BioAssay AID2685 (National Center for Advancing Translational Sciences (NCATS), 2010)
Hit rate of the full screen: of about 320,000 compounds, about 2,100 (0.66%) were called active. Another 53% or so got no clear call; they are omitted. Calls follow the shape of the dose curve; as a rule, active = well fitted inhibition curve with a large enough effect in the signal ratio, with a control signal flat (not every such curve was filed as active); inconclusive = small, poorly fitted or top-dose-only effect, or effect the other way, or a change in a side signal; inactive = flat fitted curve, though single readings scatter; the % refers to the signal ratio. The list comes from a sample in which actives are over-represented; it also holds similar structures and randomly drawn compounds.
Potency is read from the fitted curve at half-maximal effect.

Assay: qHTS Assay for Lipid Storage Modulators in Drosophila S3 Cells;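 as to cell number change: cells counted by Cell Tracker Red CMTPX staining in the red channel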; as to lipid storage change, negative = inhibition: % is scaled to controls: 0 for no effect and ±100 for the full control effect
Conditions: BODIPY lipid droplet fluorescence, 18-24 h, cells fed with added oleic acid; cell number change: measured here: cell count max response; series mostly up to 46.1 µM
Source text: NIH Molecular Libraries Probe Production Centers Network [MLPCN] NIH Chemical Genomics Center [NCGC] MLPCN Grant: 1 R03 MH085686-01 Assay Submitter (PI): Beller, Mathias; Max-Planck-Institut fur Biophysikalische Chemie NCGC Assay Overview: Storing lipids as a reservoir for energy or the anabolism of elementary metabolites is a common feature of probably all cells and is conserved from bacteria to humans. The universal cellular lipid storage organelle is the so-called lipid storage droplet (LD). Although ubiquitous, LDs share a simple structure composed of a hydrophobic core that harbors the storage lipids, which is shielded by a droplet-specific phospholipid monolayer to which proteins are attached. The current model of LD biogenesis involves an incorporation of the lipid core into the membrane leaflets of the endoplasmic reticulum (ER) followed by a subsequent budding-like maturation of a LD, which ultimately pinches off. Once released, LD volume can increase by localized lipogenesis or fusion of existing droplet. Storage lipids are re-mobilized enzymatically by lipase activity. Lipase regulation in the adipocyte is heavily studied and involves multiple components including catecholamine signaling, the LD-associated proteins Perilipin and comparative gene identification (CGI-58) and at least two lipases named hormone sensitive lipase (HSL) and adipocyte triglyceride lipase (ATGL). LD regulation outside of the adipocyte is poorly understood and only few components are known. However, there is an urgent need to learn more about ectopic fat depots as mislocalized storage of lipids, for example in the liver or muscle, is an eminent health problem associated with insulin resistance or the metabolic syndrome. We developed a laser-scanning cytometer assay to enable 1,536-well screening and combined the results of the small molecules screen with an RNAi database based on lipid storage.
Triacsin C (Sigma-Aldrich T-4540), an inhibitor of long-chain fatty acyl CoA synthetase that blocks synthesis of triglycerides, was used as a positive control for lipid under-storage. A total of 23 nL of compound solution of different concentrations were transferred to the assay plates using a Kalypsys pin tool equipped with a 1,536-pin array containing 10-nL slotted pins (FP1S10, 0.457-mm diameter, 50.8 mm long; V&P Scientific). One microliter of oleic acid (400 uM) was added, and the plate was lidded with stainless steel rubber gasket lined lids containing pinholes. […] Fluorescence was detected by excitation of the fluorophores with a 488-nm laser on an Acumen Explorer (TTP Lab Tech). The total intensity in channel 2 (500-530 nm) reflected lipid droplet accumulation. Cells were detected using channel 3 (575-640 nm) with 5-um width and 100-um depth filters. The ratio of the number of objects in PMT channel 2 over the number of objects in PMT channel 3 was also calculated. Percent activity was computed relative to an internal control (100% inhibited lipid droplet deposition due to the presence of 20 uM Triacsin C), which was added to 32 wells/plate.
For COc1ccc(C(=O)Nc2ccccc2N2CCOCC2)cc1Br, the Potency was “inactive” and the cell number change was -0.289%. For CCOc1ccc(Nc2cc3n(c(=O)n2)CCc2cc(OC)c(OC)cc2-3)cc1, the Potency was “inactive” and the cell number change was -17.4%. In the case of CC(=O)c1ccc(NC(=O)c2ccc(CSc3ccccc3)o2)cc1, the Potency is reported as “inactive” and the cell number change is reported as 3.7%. With CC(C)Sc1nc2c(cnn2-c2ccc(F)cc2)c(=O)[nH]1 the Potency was “inactive”. In the case of CCOc1ccccc1NCc1cc(=O)oc2cc(C)ccc12, the Potency is reported as “inactive” and the cell number change is reported as -3.97%. For Cc1ccccc1CCN(C(=O)CN1C(=O)c2ccccc2S1(=O)=O)C(C(=O)NCC1CCCO1)c1ccncc1 (stereo not drawn), the Potency was “inactive” and the cell number change was -7.43%. In the case of O=C(O)c1ccc(-c2nnc(-c3ccccc3)o2)cc1, the Potency is reported as “inactive” and the cell number change is reported as 25.5%. With CCN1CCN(S(=O)(=O)c2cccc3nsnc23)CC1 the Potency was “inactive” and the cell number change was -12.7%. In the case of Cc1ccc(-n2c(C)cc(C(=O)COc3c(CO)cc(F)cc3CO)c2C)cc1C, the Potency is reported as 8.2 µM (active) and the cell number change is reported as 4.17%. In the case of O=C(CSc1ccc(Cl)cc1)Nc1cccc(-c2nc3ncccc3o2)c1, the Potency is reported as 1.3 µM (active) and the cell number change is reported as -12.7%. With Cc1ccc(N(C(=O)CCCC(=O)Nc2ccccn2)C(C(=O)NC2CCCC2)c2ccc(O)cc2)cc1C (stereo not drawn) the Potency was “inactive” and the cell number change was -6.35%. With CC1(C)Cc2c(sc(NC(=O)C(=O)NCC3CCCO3)c2C(N)=O)CO1 (stereo not drawn) the Potency was “inactive” and the cell number change was -4.25%. For CN(CC1CCCO1)S(=O)(=O)c1ccc(C(=O)Nc2ccc([N+](=O)[O-])cc2)cc1 (stereo not drawn), the Potency was 12.6 µM (active) and the cell number change was -17.5%. In the case of CCS(=O)(=O)N1CCN(C(=O)c2cccc3ccccc23)CC1, the Potency is reported as “inactive” and the cell number change is reported as 17.9%. In the case of NC(=O)C(Cc1ccccc1)N1C(=O)c2ccccc2C1=O (stereo not drawn), the Potency is reported as “inactive” and the cell number change is reported as -7.43%. In the case of O=C(CN1CCN(S(=O)(=O)c2ccccc2)CC1)Nc1ccc(Cl)c(Cl)c1, the Potency is reported as “inactive” and the cell number change is reported as 16.9%. For O=C1/C(=C/c2ccccc2)SC(=S)N1CCCC(=O)N1CCCCC1CCO (stereo not drawn), the Potency was 18.4 µM (active) and the cell number change was 5.19%. For Cc1c(C)n(Cc2ccc(F)cc2)c2ccc(C(=O)NCCCN3CCOCC3)cc12, the Potency was 29.1 µM (active) and the cell number change was 38.2%. With O=C(CSc1nc2ccccc2nc1N1CCCC1)Nc1ccc(F)cc1 the Potency was “inactive” and the cell number change was 7.49%. With COC(c1ccccc1)c1nnc(CCC(=O)NCCc2ccc(Cl)cc2)o1 (stereo not drawn) the Potency was 14.6 µM (active) and the cell number change was -7.97%. In the case of O=[N+]([O-])c1cc([N+](=O)[O-])c2cc3ccccc3nc2c1, the Potency is reported as 3.26 µM (active) and the cell number change is reported as -20.7%. With O=C1C2C(c3ccccc3)CC=CC2[C@H](c2ccc(C(F)(F)F)cc2)N1Cc1ccccc1 (stereo partly drawn) the Potency was 18.4 µM (active). With CCOc1cc(/C=C(\C#N)c2nc3ccccc3[nH]2)ccc1OC(C)C(=O)O (stereo not drawn) the Potency was “inactive” and the cell number change was 5.37%. For COC(CNC(=O)c1ccc(N2CCC3(CC2)OCCO3)c([N+](=O)[O-])c1)OC, the Potency was “inactive” and the cell number change was -9.81%. With Cc1cccc(NC(=O)CSc2nnc(CNC(=O)c3ccco3)o2)c1 the Potency was “inactive” and the cell number change was -11.3%. With CCC1CN(C(=O)N2CCC(C(=O)NCCc3ccccc3)CC2)c2ccccc2O1 (stereo not drawn) the Potency was “inactive” and the cell number change was -2.95%. For O=C(COC(=O)c1ccc(Br)c(S(=O)(=O)N2CCOCC2)c1)NCC1CCCO1 (stereo not drawn), the Potency was 0.58 µM (active) and the cell number change was -0.879%. For CCOc1cc(-c2ccc3c(c2)OCO3)cc(=O)c2c(C)oc(C)c12, the Potency was “inactive” and the cell number change was -26.2%. With CCCCC(=O)Nc1ccc(NC(=O)c2cnccn2)cn1 the Potency was “inactive” and the cell number change was 3.06%. In the case of CC(C)(C)OC(=O)[C@H](NC(=O)OCc1ccccc1)c1ccccc1, the Potency is reported as “inactive” and the cell number change is reported as -4.27%. With C=CCOc1ccccc1CN(CCc1ccccc1)C(=O)c1cccc(S(C)(=O)=O)c1 the Potency was 4.11 µM (active) and the cell number change was 1.8%. With O=C(C1CCN(c2nnc(-n3cccc3)s2)CC1)N1CCCCC1 the Potency was “inactive”. With CCOC(=O)CNC(=O)N1CCCC(C(=O)c2cc(C)c(OC)c(C)c2)C1 (stereo not drawn) the Potency was “inactive” and the cell number change was 16.3%. In the case of O=c1oc(-c2ccccc2)nc2sc3c(c12)CCCC3, the Potency is reported as “inactive”. In the case of C=C(c1ccccc1)c1ccc(N(C)C)cc1, the Potency is reported as “inactive” and the cell number change is reported as 1.48%. In the case of CCC(=O)Nc1ccc2c(c1)ncn2-c1ccc(C)cc1, the Potency is reported as “inactive” and the cell number change is reported as 19.8%. With Cc1ccc(OCc2ccc(-c3ccccc3)cc2)c([N+](=O)[O-])n1 the Potency was “inactive”. For O=C1CCCc2ccccc2N1, the Potency was “inactive” and the cell number change was 15.4%. For COCc1ccc(C(=O)Nc2ccccc2C(=O)NCc2cccnc2)cc1, the Potency was “inactive” and the cell number change was 10.3%. With O=C(COC(=O)CCN=C1NS(=O)(=O)c2ccccc21)NNC(=O)c1ccccc1 the cell number change was -17.2% and the lipid storage change, negative = inhibition was -1.99% [at 0.0737 µM] (inactive). With COc1ccc(-n2cccc2/C=C2\C(=N)N3N=C(c4ccco4)SC3=NC2=O)cc1 the Potency was “inactive” and the cell number change was -5.47%. With CCCCn1c(CCNC(=O)c2ccco2)nc2ccccc21 the Potency was “inactive” and the cell number change was 8.05%. In the case of COc1ccc(N2CCN(CC(O)COc3ccc4c(c3)CCC4)CC2)cc1 (stereo not drawn), the Potency is reported as “inactive” and the cell number change is reported as 10.4%. With CC(C)[C@H](NC(=O)NCc1ccc(Cl)cc1)C(=O)O the Potency was “inactive”. In the case of O=C(CC(c1ccccc1)c1ccccc1)NCc1cccnc1, the Potency is reported as “inactive” and the cell number change is reported as -6.85%. In the case of COc1ccc(C(=O)Oc2cc(/C=N/NS(=O)(=O)c3ccccc3)ccc2OC)cc1, the Potency is reported as “inactive” and the cell number change is reported as -2.45%. In the case of Cc1nn(CC(=O)Nc2ccc(Cl)c(S(=O)(=O)N(C)C)c2)c(C)c1[N+](=O)[O-], the Potency is reported as 0.58 µM (active) and the cell number change is reported as -5.49%. In the case of CC(C)C(c1nnnn1C1CCCCC1)N1CCc2ccccc21 (stereo not drawn), the Potency is reported as “inactive” and the cell number change is reported as 19.2%. For CC(=O)Nc1ccc(C(=O)/C=C/c2ccco2)cc1, the Potency was “inactive” and the cell number change was -0.499%. In the case of O=C(O)CC(C(=O)Nc1ccc(F)cc1)C1CCCO1 (stereo not drawn), the Potency is reported as “inactive” and the cell number change is reported as -13.3%. In the case of CC1Sc2ccc(S(=O)(=O)N3CCC(C(=O)Nc4ccc(Cl)cc4)CC3)cc2NC1=O (stereo not drawn), the Potency is reported as “inactive” and the cell number change is reported as 7.08%. With COc1ccccc1CNC(=O)[C@@H]1CCCN1S(=O)(=O)c1ccc(Cl)cc1 the Potency was “inactive” and the cell number change was -7.14%. With O=C(COC(=O)COc1ccccc1)NC1CCCC1 the Potency was “inactive” and the cell number change was -5.97%. In the case of CCn1c(=O)c2cc(C(=O)NCC(OC)OC)sc2c2ccccc21, the Potency is reported as “inactive” and the cell number change is reported as 25.4%. For CN(C)S(=O)(=O)c1cccc(C(=O)NCCNC(=O)c2cccc(S(=O)(=O)N(C)C)c2)c1, the Potency was “inactive” and the cell number change was -23.4%. With N=C(N)Sc1nc(N2CCCCC2)nc(N2CCCCC2)n1 the Potency was “inactive” and the cell number change was 2.17%. With CC(C)n1cnc2c(Nc3cccc(Cl)c3)nc(NCCCO)nc21 the Potency was “inactive” and the cell number change was 1.01%.
